Structures are written as SMILES. Several values for one entry are separate records, joined by “and”; a condition that tells them apart may be missing. Identical values can stand only once. Counter-ions that a name gives are not always drawn. ± gives the uncertainty stated by the source.

This assay relates to NCC-MFS5-C1. Briefly: cell viability relative to DMSO control; higher = less growth inhibition. As to conditions: 10 µM; treatment time: 3 days. The procedure: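 NCC-MFS5-C1 myxofibrosarcoma cells (1x10^4 per well, 384-well) were treated on day 2 with 10 µM of each drug. On day 5, viability was read by CCK-8 absorbance at 450 nm and normalised to the DMSO control (%), n = 2.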
Regarding `CCC[C@@H]1C[C@@H](C(=O)N[C@@H]([C@H]2O[C@H](SC)[C@H](O)[C@@H](O)[C@H]2O)[C@@H](C)O)N(C)C1` [Lincomycin HCl], the cell viability worked out at 80.5 ± 9.3%.

With `COc1ccc2c(c1OC)C(=O)O[C@@H]2[C@H]1c2c(cc3c(c2OC)OCO3)CCN1C` [Noscapine HCl], the cell viability came out at 75.82 ± 0.21%.

Consider `CCN(CC)CCOc1ccc(C(=C(Cl)c2ccccc2)c2ccccc2)cc1` [Clomifene citrate], for which the cell viability was found to be 85.1 ± 8.8%.

Regarding `CN(C)C/C=C/C(=O)Nc1cc2c(Nc3ccc(F)c(Cl)c3)ncnc2cc1O[C@H]1CCOC1` [Afatinib (BIBW2992) Dimaleate], the cell viability came to 15 ± 7%.

In the case of `Cc1nc(Nc2ncc(C(=O)Nc3c(C)cccc3Cl)s2)cc(N2CCN(CCO)CC2)n1` [Dasatinib Monohydrate], the cell viability was found to be 60.9 ± 3.2%.

In the case of `O=C1NC(=O)[C@@H](c2cn3c4c(cccc24)CCC3)[C@@H]1c1c[nH]c2ccccc12` [Tivantinib (ARQ 197)], the cell viability came to 48.3 ± 1.5%.

Regarding `Cc1ccc(Nc2nccc(N(C)c3ccc4c(C)n(C)nc4c3)n2)cc1S(N)(=O)=O`, the cell viability amounted to 61 ± 11%.

With `C=CC(=O)Nc1cc(Nc2nccc(-c3cn(C)c4ccccc34)n2)c(OC)cc1N(C)CCN(C)C` [Osimertinib (AZD9291)], the cell viability was determined as 2.66 ± 0.22%.

For `COC(=O)C1=C(C#N)NC(C)=C(C(=O)OC(C)C)C1c1cccc([N+](=O)[O-])c1` (stereo not given) [Nilvadipine], the cell viability came out at 86 ± 4.2%.

For `CCOC(=O)[C@H](CCc1ccccc1)N[C@H]1CS[C@H](c2cccs2)CN(CC(=O)O)C1=O` [Temocapril HCl], the cell viability turned out to be 86 ± 1.2%.

As to `CC[C@@H]1/C=C(\C)C[C@H](C)C[C@H](OC)[C@H]2O[C@@](O)(C(=O)C(=O)N3CCCC[C@H]3C(=O)O[C@H](/C(C)=C/[C@@H]3CC[C@H](Cl)[C@H](OC)C3)[C@H](C)[C@@H](O)CC1=O)[C@H](C)C[C@@H]2OC` [Pimecrolimus], the cell viability came to 41.3 ± 5.4%.

With `Oc1ncnc2[nH]ncc12` [Allopurinol], the cell viability came out at 86.2 ± 18%.

As for `O=[n+]1c(CBr)c(CBr)n([O-])c2ccccc21` [Conoidin A], the cell viability was found to be 86.4 ± 1.1%.

`FC(F)(F)c1ccc(/C=C/c2nc(COc3ccc(CCCCn4ccnn4)cc3)co2)cc1` [Mubritinib (TAK 165)]: the cell viability was found to be 96 ± 3.5%.

With `COc1ccc(C2=N[C@@H](c3ccc(Cl)cc3)[C@@H](c3ccc(Cl)cc3)N2C(=O)N2CCNC(=O)C2)c(OC(C)C)c1` [Nutlin-3], the cell viability worked out at 88.6 ± 1.8%.

Consider `CNC(=O)c1ccccc1Sc1ccc2c(/C=C/c3ccccn3)n[nH]c2c1` [Axitinib], for which the cell viability stood at 79.1 ± 4.4%.

With `CC(=O)c1c(C)c2cnc(Nc3ccc(N4CCNCC4)cn3)nc2n(C2CCCC2)c1=O`, the cell viability was 50.3% and 42.8%.

For the compound `CC(=O)OCC(=O)[C@@]1(O)CC[C@H]2[C@@H]3CCC4=CC(=O)CC[C@]4(C)[C@H]3C(=O)C[C@@]21C` [Cortisone acetate], the cell viability was determined as 90.9 ± 9.9%.

With `Cc1ccc(-c2cc(C(F)(F)F)nn2-c2ccc(S(N)(=O)=O)cc2)cc1` [Celecoxib], the cell viability came to 72.1 ± 10%.

With `CCCCNC(=O)NS(=O)(=O)c1ccc(C)cc1` [Tolbutamide], the cell viability came out at 82.5 ± 3.6%.

Turning to `S=C(NCc1ccc2c(c1)OCO2)N1CCN(c2ncnc3c2oc2ccccc23)CC1` [Amuvatinib (MP-470)], the cell viability stood at 86.1 ± 9%.

For `C[C@@]12C[C@@]3(O)O[C@@H](O1)[C@]1(COC(=O)c4ccccc4)[C@H]3C[C@@]12O[C@@H]1O[C@H](CO)[C@@H](O)[C@H](O)[C@H]1O` [Paeoniflorin], the cell viability turned out to be 83.6 ± 1.2%.

As for `CS(=O)(=O)CCNCc1ccc(-c2ccc3ncnc(Nc4ccc(OCc5cccc(F)c5)c(Cl)c4)c3c2)o1`, the cell viability amounted to 77.3 ± 25%.

Consider `O=C(O)C(=O)O.[NH-][C@@H]1CCCC[C@H]1[NH-].[Pt+2]` [Oxaliplatin], for which the cell viability amounted to 72.7 ± 2.5%.

Consider `CNNCc1ccc(C(=O)NC(C)C)cc1` [Procarbazine HCl], for which the cell viability was determined as 94.3 ± 7.5%.

As to `COc1cc(N2CCC(N3CCN(C)CC3)CC2)ccc1Nc1ncc(Cl)c(Nc2ccccc2S(=O)(=O)C(C)C)n1`, the cell viability was found to be 52.7 ± 1.8%.

In the case of `O=c1[nH]cc(F)c(=O)[nH]1` [Fluorouracil (5-Fluoracil, 5-FU)], the cell viability is 78.9 ± 19%.

Regarding `C=CC(=O)Nc1cccc(Nc2nc(Nc3ccc(N4CCN(C(C)=O)CC4)cc3OC)ncc2C(F)(F)F)c1` [Rociletinib (CO-1686, AVL-301)], the cell viability came to 54.97 ± 0.41%.

Turning to `Cc1ccc(-n2[nH]c(C)c(N=Nc3cccc(-c4cccc(C(=O)O)c4)c3O)c2=O)cc1C` [Eltrombopag Olamine], the cell viability amounted to 111 ± 5.6%.

In the case of `CC#CCn1c(N2CCC[C@@H](N)C2)nc2c1c(=O)n(Cc1nc(C)c3ccccc3n1)c(=O)n2C` [Linagliptin], the cell viability turned out to be 92.8 ± 5.3%.

Values taken from the supplement of paper PMC8773631.
